Shown are actives, neighbours in structure and some others; about 2.2% of the full set was active somewhere.
IEC-6 cytotox – cytotoxicity in IEC-6 intestinal epithelial cells, primary screen, cytotoxicity control for KLF5 inhibitor project, cell-based, luminescence; inhibition, % at 5 µM; 0.78% of 290,000 active; IEC-6 cytotoxicity, luminescence viability; in the data active means inhibition above about 22%
aSyn 5UTR inh – MLPCN primary screen, SNCA 5' untranslated region | alpha-synuclein 5'UTR reporter, inhibitor activity | inhibition, % (tested at 7.5 µM) | 0.82% of 300,000 active; in the data active means inhibition above about 60%; inconclusive means no clear call, values can overlap the other calls;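 further: H4 neuroglioblastoma cells stably carrying SNCA 5'UTR luciferase fusion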
Ba/F3 V617F tox – reduced viability of JAK2V617F-dependent Ba/F3 cells, primary screen, JAK2V617F inhibitor project, cell-based, Ba/F3 EpoR-JAK2V617F, luminescence. inhibition, % at 5.6 µM. 1.1% of 220,000 active. AID 1446, 2008. ATP luminescence;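 active means inhibition above the campaign mean plus 3 SD over all tested compounds, cut at about 24% in these data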;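 further: cytokine-independent growth of Ba/F3 cells driven by EpoR plus mutant JAK2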
KLF5 inhibitor – KLF5 expression inhibitors, primary screen, DLD-1 cells, luminescence; 0.23% of 290,000 active; DLD-1 KLF5 promoter-luciferase reporter; inhibition, % at 5 µM; AID 1700, 2009;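 active means inhibition above a per-plate limit of that plate's mean compound inhibition plus 3 SD, cut at about 60% in these data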;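 further: higher means less KLF5 promoter-driven luciferase light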
BaF3 parental – parental Ba/F3 cell viability inhibition, counter-screen for JAK2V617F inhibitor project, murine pro-B, CellTiter-Glo luminescence. inhibition, % at 5.6 µM. AID 1486, 2009. CellTiter-Glo ATP luminescence. 1.1% of 220,000 active;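 active means inhibition above a per-campaign cutoff, the mean inhibition of all tested compounds plus 3 SD, cut at about 27% in these data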
APP transl inh – inhibitors of APP translation via 5'UTR reporter, primary screen, APP 5'UTR luciferase, SH-SY5Y cells; SH-SY5Y APP 5'UTR-luciferase reporter, luminescence; inhibition, % at 2 µM; 0.82% of 190,000 active;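 active means inhibition above a set limit, derived from the sample mean plus 3 SD, cut at about 45% in these data; inconclusive means one replicate passes the limit while the other fails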
Hits are given with their value; 0 = inactive; ? = inconclusive; - = no result shown.

SMILES | IEC-6 cytotox | aSyn 5UTR inh | Ba/F3 V617F tox | KLF5 inhibitor | BaF3 parental | APP transl inh
Cc1ccc(NC(=O)COC(=O)c2ccc([N+](=O)[O-])s2)c(C)c1 | 0 | 0 | 0 | 0 | 0 | 58
O=C(NCCc1ccccc1)c1ccc2nccnc2c1 | 0 | 63 | 0 | 0 | 0 | 0
CCC1CCc2sc(C(=O)N3CCCN(C)CC3)cc2C1 (stereo not given) | 0 | 0 | - | 0 | - | -
COc1ccc(OC)c(NC(=O)NNC(=O)CCCOc2ccc(Cl)cc2C)c1 | 0 | 0 | 0 | 0 | 0 | 0
CCn1c(/C=C/c2cc(Br)ccc2O)nc2ccccc2c1=O | 0 | 0 | - | 0 | - | -
COc1cc(/C=C/c2nnc3c4ccccc4ncn23)cc(OC)c1OC | 0 | 0 | 27.7 | 0 | 43.0 | 0
COCCn1c(SCC(=O)/C=C2\N(C)c3ccccc3C2(C)C)nnc1-c1ccncc1 | 0 | 0 | 32 | 0 | 34 | 0
C(=N\Nc1nncc2ccccc12)/c1ccccn1 | 0 | 98 | - | 0 | - | -
COc1ccc(N/N=C(\C#N)C(N)=O)cc1 | 0 | 0 | 0 | 0 | 0 | 0
CC1=CC(C)(C)N2C(=O)C(=O)c3cc(OC(=O)c4ccco4)cc1c32 | 87.8 | 0 | 69.1 | 0 | 53.2 | 65.8
C=CCN(C(=O)Nc1ccc(F)cc1)C1CC(=O)N(c2ccc(OC)cc2)C1=O (stereo not given) | 0 | - | 0 | 0 | 0 | 0
COC(=O)c1c(C)[nH]c(-c2csc(N)n2)c1C | 0 | 0 | 0 | 0 | 51 | 0
CC(=O)c1cccc(NC(=O)CCCCCn2nnc3ccccc3c2=O)c1 | 0 | 0 | - | 0 | - | -
CS(=O)(=O)c1ccc(Cl)c(NC(=O)CCc2ccccc2)c1 | 0 | 0 | 0 | 0 | 0 | 0
C[n+]1cc(-c2ccccc2)n2c1CCCCC2 | 0 | 0 | 65 | 0 | 64 | 0
CN1/C(=C\C(=O)C[n+]2cccc(C(N)=O)c2)C(C)(C)c2ccccc21 | 0 | 0 | 0 | 0 | 0 | 0
N#CC1=C(N)Oc2c(ccc3ccccc23)C1c1cccs1 (stereo not given) | 0 | 110 | 0 | 0 | 0 | 0
CCCCNC(=S)Nc1cccc(S(=O)(=O)NC2=NCCC2)c1 | - | 0 | - | - | - | -
CCOc1ccc(Nc2cc(C)c3ccccc3n2)cc1 | 0 | 0 | - | 0 | - | -
CCN(CC)CCN1C(=O)/C(=C\c2ccc(Cl)c([N+](=O)[O-])c2)SC1=Nc1ccc(OC)cc1 | 0 | 73.8 | - | 0 | - | -
CCOc1cc(Br)ccc1S(=O)(=O)N1CC(C)OC(C)C1 (stereo not given) | 0 | 0 | 0 | 0 | 93.0 | 0
CC(=O)C1=C(O)C(=O)N(Cc2ccccc2)C1c1ccccc1F (stereo not given) | 0 | 0 | 0 | 0 | 37.4 | 0
Cc1ccc2nc(-c3ccc(-c4ccccn4)s3)cn2c1 | 0 | 0 | 0 | 0 | 0 | -
O=C(CC1(O)C(=O)N(CCc2ccccc2)c2ccccc21)c1ccccn1 (stereo not given) | 0 | 0 | 0 | 0 | 0 | 0
Clc1ccc(CN2C3=NCCN3c3ccccc32)cc1 | 0 | 0 | 0 | 0 | 62 | 0
SMILES | IEC-6 cytotox | aSyn 5UTR inh | Ba/F3 V617F tox | KLF5 inhibitor | BaF3 parental | APP transl inh
Cc1ccc(NC(=O)C[n+]2cc(-c3ccccc3)n3c2CCC3)cc1 | 0 | 0 | 0 | 0 | 0 | -
CCOC(=O)c1cccc(NC(=O)COC)c1 | 0 | 0 | 0 | 0 | 0 | 0
CCc1cccc(NC(=O)c2cc(OC)c(OC)c(OC)c2)c1 | 0 | 0 | 0 | 0 | 0 | 0
Brc1ccc(C=Nc2ccc(Nc3ccccc3)cc2)s1 | 0 | 0 | 0 | 0 | 0 | 45.2
O=C(N/N=C/c1ccc([N+](=O)[O-])s1)c1ccncc1 | 0 | 0 | 0 | 0 | 0 | 0
Cc1c(NC(=O)C(C)Sc2ccccc2)c(=O)n(-c2ccccc2)n1C (stereo not given) | 0 | 0 | 0 | 0 | 0 | 57.6
O=C(Nc1c2c(nn1-c1ccc(F)cc1)CS(=O)(=O)C2)c1ccc(S(=O)(=O)N2CCOCC2)cc1 | 0 | 0 | 0 | 0 | 0 | 0
COCn1c(-c2ccc(OC)cc2)nc2ccccc21 | 0 | 0 | 0 | 0 | 0 | 0
COc1cccc(-c2noc(-c3ccc(Br)o3)n2)c1 | 0 | - | 0 | 0 | 0 | 0

Assay outcomes deposited in PubChem by several laboratories.
